Sampled rows, rich in hits. Any-hit rate of the full collection: about 10%.
BAZ2B inh: BAZ2B (human) inhibition. Q9UIF8. AlphaScreen BAZ2B-H3K14Ac peptide displacement. Potency, µM (top dose mostly 114 µM), for the others: at the top dose activity change, negative = inhibition, most hits filed as inhibitors. actives 4.4% (n = 360,000). AID 504333; further: on the % scale 0 is the no-effect control and ±100 the full control effect; nearly all actives have a fitted effect of over 60% in size
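Protein-peptide AlphaScreen: BAZ2B 50 nM, b-H3K14Ac 50 nM, 1x PBS pH 7.4 + 0.01% Tween-20. Preincubation 30 min RT; cpd 30 min RT (top 110 uM); beads 20 min RT, light-protected.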
HP1b binding inh: HP1-beta chromodomain-methylated histone interaction inhibition | P83916 | AlphaScreen HP1-beta / biotin-H3K9me3 peptide binding | Potency, µM (highest dose often 114 µM), inactives show top-dose activity change, negative = inhibition, usual class: inhibitors | actives 0.56% (n = 390,000) | AID 540317; further: nearly all actives have a fitted effect of over 70% in size
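AlphaScreen: HP1-beta (50 nM) preformed 30 min with biotin-H3(1-18)K9me3 peptide (50 nM) in PBS pH 7.4, 0.01% Tween-20. Compound added for 30 min at RT, then streptavidin donor/nickel chelate acceptor beads (10 ug/mL) for 30 min.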
GLS inhibitor: blocks human kidney-isoform glutaminase activity. GLS enzymatic activity, qHTS titration. actives 0.21% (n = 410,000). O94925. Potency, µM (titrated, usually from 45.5 µM), inactives show at the top dose activity change, negative = inhibition, most hits filed as inhibitors; further: on the % scale 0 is the no-effect control and ±100 the full control effect
Target sequence (O94925 whole entry, looked up, canonical isoform): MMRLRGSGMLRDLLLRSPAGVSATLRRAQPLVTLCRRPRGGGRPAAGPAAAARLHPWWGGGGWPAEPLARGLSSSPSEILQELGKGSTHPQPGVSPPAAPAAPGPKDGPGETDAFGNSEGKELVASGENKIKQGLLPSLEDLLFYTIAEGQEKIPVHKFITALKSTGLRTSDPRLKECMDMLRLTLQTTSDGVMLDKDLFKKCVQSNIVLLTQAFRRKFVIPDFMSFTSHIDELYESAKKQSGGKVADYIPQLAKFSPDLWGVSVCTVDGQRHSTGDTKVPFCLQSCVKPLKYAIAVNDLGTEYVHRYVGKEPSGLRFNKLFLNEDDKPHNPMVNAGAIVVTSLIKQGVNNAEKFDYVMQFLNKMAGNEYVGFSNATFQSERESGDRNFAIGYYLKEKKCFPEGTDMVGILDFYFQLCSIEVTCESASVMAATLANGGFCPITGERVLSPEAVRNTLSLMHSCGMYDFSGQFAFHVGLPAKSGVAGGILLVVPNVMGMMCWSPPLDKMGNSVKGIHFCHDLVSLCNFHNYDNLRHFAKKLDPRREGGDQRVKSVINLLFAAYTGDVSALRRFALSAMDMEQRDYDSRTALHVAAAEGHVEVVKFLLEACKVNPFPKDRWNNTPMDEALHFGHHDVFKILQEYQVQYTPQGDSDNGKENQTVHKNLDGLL
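Assay buffer: 45 mM KH2PO4 pH 8.2, 0.02% Tween-20. hKGA acts on L-glutamine (1 mM solution added); product glutamate is reported by an oxidase/peroxidase Amplex Red coupling, with fluorescence taken at baseline and 30 min.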
L3MBTL1 inh: L3MBTL1 (human) inhibition | AlphaScreen L3MBTL1–H3K9me1 peptide binding | Potency, µM (doses to about 57.1 µM), without a hit: at the top dose activity, negative = inhibition, most hits filed as inhibitors | actives 0.66% (n = 230,000) | AID 485360; further: on the % scale 0 is the no-effect control and ±100 the full control effect; nearly all actives have a fitted effect of over 60% in size
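First, the protein-peptide complex forms for 30 min at room temperature (L3MBTL1 50 nM, biotinylated H3K9me1 peptide 75 nM). Next, compounds are pin-transferred and incubated 30 min. Finally, AlphaScreen beads are added and read after 30 min.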
JMJD2A Tudor: inhibitors of human JMJD2A Tudor domain; AlphaScreen JMJD2A-Tudor / H3K4me3 peptide binding; Potency, µM (titrated, usually from 114 µM), without a hit: at the highest dose activity change, negative = inhibition, usual class: inhibitors; actives 4.4% (n = 390,000); AID 504339; further: on the % scale 0 is the no-effect control and ±100 the full control effect; nearly all actives have a fitted effect of over 50% in size
G9a block: inhibitors of human histone lysine methyltransferase G9a | AID 504332 | G9a H3K9 monomethylation, AlphaScreen, 2 h | Potency, µM (doses to about 102 µM), without a hit: at the highest dose activity, negative = inhibition, hits mostly inhibitors | actives 8.8% (n = 350,000) | Q96KQ7; further: on the % scale 0 is the no-effect control and ±100 the full control effect; nearly all actives have a fitted effect of over 75% in size
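G9a (20 nM) preincubated 15 min RT with compounds, then 500 nM biotinylated H3K9 peptide and 20 uM SAM added; 2 h RT reaction. Monomethyl-H3K9 product detected by AlphaScreen with anti-H3K9me1 antibody, streptavidin donor and anti-rabbit IgG acceptor beads.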
Numbers without * were called inactive; ? = inconclusive; . = not tested or not shown; [ ] = dose if it differs, or a comment. The call rests on the fitted dose curve; in most records, active means well fitted curve in the direction sought with a large enough effect; inconclusive means small, poorly fitted or top-dose-only effect, or another doubt; inactive means no such curve, though single readings can be large; an effect the other way counts as inactive or inconclusive. Potency means the concentration at half of the fitted maximal effect.

SMILES	BAZ2B inh	HP1b binding inh	GLS inhibitor	L3MBTL1 inh	JMJD2A Tudor	G9a block
O=C(CSc1nnc(COc2ccc(Cl)cc2)o1)Nc1ccccc1	?	1.5%	14.1%	.	?	?
NC(=S)N/N=C/c1ccccc1[N+](=O)[O-]	-10.1%	?	6.9%	0.8%	-12.1%	.
CC(=O)Nc1ccc(S(=O)(=O)N2CCCc3ccccc32)cc1	1.4%	22.0%	2.0%	-0.2%	-16.0%	0.0%[12.7 µM]
CN(C)CCOCCOc1ccc(Cl)cc1C(C)(C)C	50.1µM*	?	-8.9%	0.4%	3.16µM*	8.91µM*
OCCN1CCN(c2ncnc3c2c(-c2ccccc2)cn3-c2ccc(Br)cc2)CC1	44.7µM*	-33.3%	-2.3%	.	35.5µM*	35.5µM*
O=C(COC(=O)c1ccc2ncsc2c1)Nc1cc(Cl)ccc1F	-5.1%	33.6%	-1.6%	2.1%	-2.0%	-30.8%
Nc1nc(N)nc(-c2cc(O)ccc2O)n1	5.8%	38.5%	-13.1%	1.2%	-19.6%	12.6%[0.501 µM]
Brc1ccc(-c2nn3c(-c4ccccn4)nnc3s2)o1	17.8µM*	33.5%	-17.2%	?	14.1µM*	20µM*
S=c1[nH]nc(-c2cccs2)n1/N=C/c1c(Cl)cccc1Cl	-33.9%	-23.9%	-5.0%	-5.2%	?	1.26µM*
O=C1CC(c2ccccc2)Cc2[nH]c(=O)c(C(=O)Nc3cccc(F)c3)cc21 (stereo not given)	3.4%	41.7%	0.7%	.	8.6%	20.0%[59 µM]
O=C(CCCn1cnc2ccccc2c1=O)Nc1ccccc1F	3.4%	18.3%	-6.3%	.	-9.1%	35.5µM*
CCCCNC(=O)c1ccc2c(c1)NC(=O)C(CS(=O)(=O)Cc1cccc(C)c1)N2 (stereo not given)	9.9%[57.1 µM]	48.3%	-14.2%	.	-12.0%	14.1µM*
COc1cccc(N2C(=O)CSC23C(=O)N(CC(=O)Nc2cccc(Cl)c2)c2ccccc23)c1 (stereo not given)	0.6%[57.1 µM]	13.1%	-2.4%	.	-19.7%	?
Cc1cc(C)c(-n2c(C)cc(/C=C3/NC(=O)NC3=O)c2C)c(C)c1	50.1µM*	?	4.3%	-20.5%	?	?
COc1cc(NC(=O)c2c(C)oc3ncnc(N4CCCCC4)c23)cc(OC)c1	2.4%[57.1 µM]	-0.7%	1.4%	.	-15.5%	-7.2%[59 µM]
COc1ccc(NC(=O)CN2C(=O)CCc3cc(S(=O)(=O)N4CCOCC4)ccc32)c(OC)c1	?	10.3%	7.0%	.	-31.5%	6.3%[59 µM]
COc1cccc(CNC(=O)CCn2nc(C)c3c(C)n(-c4ccccc4)nc3c2=O)c1	-13.3%	24.7%	-6.4%	.	-10.0%	-13.8%[59 µM]
O=c1c2ccccc2cnn1Cc1ccc(Cl)c(Cl)c1	65.9%	61.2%	-9.2%	.	51.8%	19.9%
O=C(NN=Cc1ccccc1O)C(O)(c1ccccc1)c1ccccc1	.	46.0%	7.5%	.	-1.4%	.
COc1ccccc1CNC(=O)CCNS(=O)(=O)c1ccc2[nH]c(=O)oc2c1	2.7%	1.1%	1.5%	.	39.8µM*	-1.8%
O=S(=O)(c1cccc(C(F)(F)F)c1)N1CCC(c2cc(-c3cccc4ccccc34)n[nH]2)CC1	?	-0.9%	125.8%	-4.0%	39.8µM*	-11.0%[12.7 µM]
Cc1cccc(OCc2n[nH]c(=S)n2-c2ccccc2)c1	?	6.9%	-16.3%	0.2%	?	.
COC(=O)N/N=C/c1cc(C)n(-c2ccc(F)cc2)c1C	?	8.4%	-0.5%	.	-35.7%	?
COc1ccc(OC)c(-n2c(-c3ccc(C)cc3)n[nH]c2=S)c1	5.6%	14.6%	-15.7%	-2.9%	?	?
O=C(CNC(=O)c1ccccc1)OCC(=O)c1ccc2ccccc2c1	.	15.6%[57 µM]	.	.	4.6%[57.1 µM]	.
SMILES	BAZ2B inh	HP1b binding inh	GLS inhibitor	L3MBTL1 inh	JMJD2A Tudor	G9a block
COCCCNC(=S)N1CCN(c2nc(-c3ccccc3)cs2)CC1	?	-5.4%	4.0%	-6.7%	-30.6%	.
S=c1[nH]nc(-c2cnccn2)n1-c1ccccc1	?	30.4%	6.7%	.	31.6µM*	?
CCC1CN(C(=O)N2CCC(C(=O)Nc3cc(C)ccc3C)CC2)c2ccccc2O1 (stereo not given)	79.4µM*	9.7%	-4.6%	.	?	-37.6%[59 µM]
Cc1ccc(S(=O)(=O)N2C(=O)[C@@H]3Cc4ccccc4CN3C2=O)cc1	-35.4%	-17.4%	37.5%	.	7.94µM*	39.8µM*
O=C(CSC1=N/C(=C/c2ccco2)C(=O)N1c1ccc(OC(F)F)cc1)NC1CCS(=O)(=O)C1 (stereo not given)	50.1µM*	-13.4%	5.9%	-1.5%	?	44.7µM*
COc1cccc(/C=C2\SC(=S)N(C(C)C(=O)NC3C=CS(=O)(=O)C3)C2=O)c1 (stereo not given)	39.8µM*	-18.7%	29.2%	.	?	?
CC(=O)Nc1ccc(S(=O)(=O)NNC(=O)C(=O)NNc2ccccn2)cc1	?	94.7%	22.4%	-5.4%	?	13.9%
CCN1CCN(c2c(/C=C3\SC(=S)N(Cc4ccco4)C3=O)c(C)c(C#N)c(=O)n2C)CC1	-26.3%	-3.6%	-6.0%	.	?	22.4µM*
COc1cccc(NC(=O)Cn2c(=O)n(Cc3nc(-c4ccccc4)no3)c(=O)c3ccccc32)c1	-2.2%	52.1%	0.2%	.	0.7%	0.8%[59 µM]
COc1ccc(C(=O)Nc2nnc(S(=O)(=O)N3CCCCCC3)s2)cc1OC	-4.3%	?	18.9%	3.7%	-2.8%	?
CSc1nc(NCc2ccco2)c2ccccc2n1	-33.2%	-29.0%	3.9%	.	-13.0%[11.4 µM]	?
CC(C)N1CCc2c(sc(NC(=O)CCc3ccccc3)c2C(N)=O)C1	?	51.7%	12.6%	32.2%	-11.6%	44.7µM*
Clc1ccc(OCCN2CCCCC2)c(Cl)c1	50.1µM*	44.7µM*	9.6%	.	5.62µM*	11.2µM*
CC(=O)N1CCN(C(=O)c2ccc(OC3CCN(Cc4ccccn4)CC3)cc2)CC1	-28.7%	22.3%[57 µM]	-1.5%	.	-4.1%	70.8µM*
N#Cc1cccc(NS(=O)(=O)c2ccc3c(c2)CCC(=O)N3)c1	.	.	.	.	-4.3%	.
CCC(Sc1nc2ccncc2[nH]1)C(=O)Nc1cc(C)ccc1C (stereo not given)	-1.1%	28.7%	-5.0%	.	-16.8%	7.2%[59 µM]
CCOc1cccc(OCCOCCN(C)C)c1	?	?	10.2%	-4.1%	22.4µM*	11.2µM*
O=C(Nc1ccccc1N1CCCCC1)c1ccc(Cl)c([N+](=O)[O-])c1	?	-17.8%	-4.6%	.	?	35.5µM*
